The text below walks through data of PubChem BioAssay.

Values joined by “and” are separate entries in the source; they are usually repeats but may differ in a detail not shown here. Equal values may be shown once. Inconclusive results are not listed. Active and inactive are the calls of the source.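 How the source made its calls, unless noted: active means compound raises GLP1 secretion from the human gut endocrine cells, with no numeric limit stated; inactive means the rest.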

The nature of test [1]: Wnt pathway potentiators raising nuclear beta-catenin – imaging, WNT3A-conditioned medium, mouse C2C12, NPC library, primary screen (AID 1117326; in the data active means nuclear beta-catenin stimulation mostly above about 4.2%, no sharp cut-off; inactive means mostly below about 10%; further: reference of the scale not given here). The following applies: stronger effect = higher value.
Test [2] in a line: stimulators of insulin release from INS-1E, primary screen, cell-based, 5 mM glucose, NPC library (AID 1117329;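 active means compound raises insulin release from rat beta cells at 5 mM glucose, no numeric limit stated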; further: reference of the scale not given here). The following applies: rat INS-1E insulin secretion, at 10 µM, stronger effect = higher value.
Test [3] is described as follows: growth inhibition of GSK3B-pretreated HCT116 cells – cell-based, CellTiter-Glo, 0.2 to 20 µM (AID 1117336;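 active means compounds lowering colon cancer cell viability after pretreatment blocking the GSK3B kinase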). The following applies: HCT116 viability after GSK3B inhibitor, at 20 µM, stronger effect = higher value.
Test [4] can be described thus: inhibition of endothelial tube formation, primary screen, imaging, VEGF stimulated, CD31 staining, tube area, NPC library (AID 1117340;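 active means compound that reduces growth-factor-driven endothelial tube area in a mixed cell culture, no cutoff stated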). The following applies: VEGF-stimulated ADSC/ECFC co-culture, at 10 µM, stronger effect = higher value.
Test [5] is described as follows: GLP1 release stimulators, primary, NCI-H716, NPC library (AID 1117341). Further: reference of the scale not given here. As to conditions: NCI-H716 cells, at 10 µM, stronger effect = higher value.
A short description of test [6]: HCT116 colon cancer cell growth inhibition, primary screen, CellTiter-Glo luminescence, NPC library (AID 1117342;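 active means compounds that lower survival of HCT116 colon cancer cells in the luminescence readout, no numeric limit stated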). As to conditions: at 20 µM (top of the series).
A short description of test [7]: reduced SW480 viability measured with CellTiter-Glo, NPC library, primary (AID 1117343;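 active means compounds that lower viability of the colon cancer cells in the luminescence readout, with no numeric limit stated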). As to conditions: CellTiter-Glo luminescence; at 20 µM (top of the series) unless noted.
Test [8] can be described thus: NPC library primary testing for decreased DLD-1 cell viability via CellTiter-Glo (AID 1117346;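 active means compounds that lower survival of DLD-1 colon cancer cells in the luminescence readout, no cutoff given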). The following applies: DLD-1 viability, CellTiter-Glo luminescence; at 20 µM (top of the series).
A short description of test [9]: viability loss in pontine glioma line – cell-based, SU-DIPG-XVII, MIPE5.0, CellTiter-Glo, qHTS, dose response (AID 1347060; cut-off not given, nearly all actives have AC50 up to about 26 µM;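 on AC50: cells exposed to compound for 48 hours before viability readout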). The following applies: CellTiter-Glo ATP luminescence.
Test [10] in a line: viability loss in pontine glioma line – cell-based, SU-DIPG-XIII, MIPE4.0, CellTiter-Glo, qHTS, dose response (AID 1347061; cut-off not given, nearly all actives have AC50 up to about 37 µM;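 further: cells exposed to compound for 48 hours before readout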). As to conditions: CellTiter-Glo ATP luminescence.
Test [11] can be described thus: viability loss in pontine glioma line – cell-based, SU-DIPG-IV, MIPE4.0, CellTiter-Glo, qHTS, dose response (AID 1347063; cut-off not given, nearly all actives have AC50 up to about 30 µM;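 further: compound exposure lasted 48 hours before the viability readout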). The following applies: CellTiter-Glo ATP luminescence.
The nature of test [12]: growth inhibition of DIPG cells – cell-based, MIPE5.0 library, qHTS (AID 1347068; cut-off not given, nearly all actives have IC50 up to about 30 µM). As to conditions: SU-DIPG-XXV viability.
For test [13], the target named is NAD(+) hydrolase SARM1 (Homo sapiens) (UniProt Q6SZW1). Kind of test: blocking NAD cleavage by SARM1 SAM-TIR – cell lysate, NAD-Glo luminescence (AID 1508614;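 active means compound whose remaining NAD level is above about 45 nM, limit read from the data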). As to conditions: SAM-TIR HEK293T lysate NADase, at 1 µM, stronger effect = higher value.
Chain of NAD(+) hydrolase SARM1 (Homo sapiens) (Q6SZW1 whole entry, looked up): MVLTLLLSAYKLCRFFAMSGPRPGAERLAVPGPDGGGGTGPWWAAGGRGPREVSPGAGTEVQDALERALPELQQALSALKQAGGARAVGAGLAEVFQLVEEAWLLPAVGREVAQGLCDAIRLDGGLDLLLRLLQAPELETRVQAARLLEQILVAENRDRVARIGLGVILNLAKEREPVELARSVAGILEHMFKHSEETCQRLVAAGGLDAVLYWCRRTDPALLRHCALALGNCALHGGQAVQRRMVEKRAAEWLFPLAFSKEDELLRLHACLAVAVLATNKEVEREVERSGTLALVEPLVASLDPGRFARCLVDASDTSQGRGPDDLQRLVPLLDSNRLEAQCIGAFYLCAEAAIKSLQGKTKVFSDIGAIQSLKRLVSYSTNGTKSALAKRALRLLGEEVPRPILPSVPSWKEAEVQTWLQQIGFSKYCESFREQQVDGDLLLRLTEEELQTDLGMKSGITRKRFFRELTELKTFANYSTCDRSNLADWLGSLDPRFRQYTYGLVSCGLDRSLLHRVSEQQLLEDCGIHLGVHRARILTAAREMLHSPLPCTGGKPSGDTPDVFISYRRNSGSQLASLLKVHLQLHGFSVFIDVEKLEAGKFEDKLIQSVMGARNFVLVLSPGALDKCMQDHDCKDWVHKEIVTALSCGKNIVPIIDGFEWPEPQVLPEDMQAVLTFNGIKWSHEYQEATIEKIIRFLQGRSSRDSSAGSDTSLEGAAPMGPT
Test [14] is described as follows: viability loss with induced miR-34 in A549 – imaging, A549 dox-inducible miR-34, nuclei and caspase counts, primary screen (AID 1347080;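 active means compounds whose cell count with miR-34 switched on is under 0.7 times the count with it off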). The following applies: A549 miR-34 inducible, Hoechst nuclei count, 48 h.
Test [15] can be described thus: MELAS cybrid and Rieske KO viability enhancers – cell-based, MELAS cybrids, Rieske KO mouse fibroblasts, CellTiter-Glo, primary screen (AID 1508586;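 active means mean z-score across replicates of 1.96 or higher in either the MELAS or the Rieske mutant cell line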;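 further: z relative to plate mean and SD of compound and empty wells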). The following applies: low glucose.
Test [16] in a line: P. berghei load reduction in hepatocytes – cell-based, HepG2, luciferase luminescence, HepG2 viability, primary screen (AID 624349; in the data active means parasite load remaining mostly below about 12%, no sharp cut-off; inactive means mostly above about 10%;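 further: 100% = mean of DMSO negative control wells on the same plate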). The following applies: P. berghei liver stage in HepG2, luciferase luminescence, concentration not given here; parasite load remaining: stronger effect = lower value; viability: measured here: HepG2 viability without parasites.
In test [17] the test system is Aerobactin synthetase IucA (Klebsiella pneumoniae). Description: inhibition of K. pneumoniae IucA enzyme – biochemical, Tocris library, absorbance (AID 1345561; call rule not given here;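 further: 100% = enzyme without compound and 0% = no enzyme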). The following applies: purified IucA enzyme assay, absorbance (OD) read-out; stronger effect = lower value;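 tested at 8 µM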.
Test [18] is described as follows: galactose survival enhancers in mitochondrial complex I cybrids – cell-based, galactose medium, ATP luminescence, primary screen (AID 1645843;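 active means z-score of at least 1.8 in each of two replicates, scored against plate mean and spread of sample wells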;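 further: positive z means more ATP and so rescue of galactose-driven cybrid death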). The following applies: complex I mutant cybrid cells, 72 h, stronger effect = higher value.
The mark [19] stands for this setting: stronger effect = lower value, cell number ratio, induced over uninduced.
The mark [20] stands for this setting: measured here: relative caspase fold change +Dox/-Dox.
[21] abbreviates: measured here: total cells with miR-34 induction, stronger effect = lower value.
The mark [22] stands for this setting: measured here: total cells without miR-34 induction.
The mark [23] stands for this setting: MELAS cybrid survival, CellTiter-Glo 48 h, stronger effect = higher value.
Setting [24] is: Rieske KO mouse fibroblast survival, CellTiter-Glo 72 h.

In the case of `CSCC[C@H](NC(=O)[C@H](Cc1c[nH]c2ccccc12)NC(=O)CCNC(=O)OC(C)(C)C)C(=O)N[C@@H](CC(=O)O)C(=O)N[C@@H](Cc1ccccc1)C(N)=O`, the nuclear beta-catenin stimulation is 0.1% (inactive) in test [1] (at 10 µM) and 1.3% in test [1] (stimulation, at 2 µM). Besides, the insulin secretion stimulation in test [2] was 0.8% (inactive). Further, the viability decrease in test [3] is -19% (inactive). For the same compound, the tube area decrease in test [4] is 5.2% (inactive). Also, the GLP1 secretion stimulation in test [5] was 0.3% (inactive). In [6], the inhibition of viability is -11.9% (inactive). Besides, the results for the viability decrease (inhibition) in [7] and in [8] were 23.6% (inactive) and -23.3% (inactive), respectively. Further, the outcome in test [9], in test [11] and in [12] was inactive. Further, in test [10], the half-maximal activity concentration (AC50) was 0.935 µM (active). For the same compound, in test [13], the remaining NAD was 10 nM (inactive).

`CC(C)OC(=O)C(C(=O)OC(C)C)=C1SC=CS1`: the nuclear beta-catenin stimulation in [1] (at 10 µM) is 1.3% (inactive); in test [1] (stimulation, at 2 µM), 0.1%. Also, in test [2], the insulin secretion stimulation is 0.3% (inactive). For the same compound, the viability decrease in test [3] is 3.95% (inactive). In addition, the tube area decrease in [4] is 4.8% (inactive). The GLP1 secretion stimulation in test [5] is 3.5% (inactive). For the same compound, the inhibition of viability in [6] was -0.1% (inactive). In addition, the viability decrease (inhibition) in test [7] was 6.3% (inactive); in [8] it was 8.2% (inactive). Besides, the compound was classed as inactive in test [9], in test [10], in [11] and in test [12]. The fold change in test [14] (setting [19]) was 0.9 (inactive); in test [14] (setting [20]), 0.974. Also, the figures for the cell count in test [14] (setting [21]) and in test [14] (setting [22]) were 7660 and 8520, respectively. For the same compound, the z-score was -0.382 (inactive) in test [15] (setting [23]) and 0.382 in test [15] (setting [24]).

For `NS(=O)(=O)c1cc(Cl)c(Cl)c(S(N)(=O)=O)c1`, in [16], the parasite load remaining was 89.1% (inactive). Moreover, the viability in test [16] came to 104%. The nuclear beta-catenin stimulation is -1.4% (inactive) in test [1] (at 10 µM) and 0.4% in test [1] (stimulation, at 2 µM). The insulin secretion stimulation in [2] is 3.3% (inactive). In addition, the viability decrease in [3] is 1% (inactive). Moreover, the tube area decrease in [4] is -7.2% (inactive). The GLP1 secretion stimulation in [5] is 0.3% (inactive). Further, the inhibition of viability in test [6] was 6.4% (inactive). Besides, the viability decrease (inhibition) in [7] was 6.1% (inactive); in test [8], -8.2% (inactive). Further, the AC50 in test [9] was 26.3 µM (active). The compound was called inactive in [10], in test [11] and in test [12]. Moreover, the fold change in [14] (setting [19]) is 0.878 (inactive) and 0.937 (inactive); in test [14] (setting [20]), 1.4 and 0.793. Besides, the cell count in test [14] (setting [21]) is 8460 and 8780; in test [14] (setting [22]), 9640 and 9360. Moreover, the z-score was -0.199 (inactive) and -0.0719 (inactive) in [15] (setting [23]); 0.943 and -0.845 in test [15] (setting [24]).

With `NCCNC(=O)c1ccc(Cl)cn1`, the nuclear beta-catenin stimulation in test [1] (at 10 µM) is 1.5% (inactive); in [1] (stimulation, at 2 µM) it was 0.2%. Besides, the insulin secretion stimulation in test [2] was -1.7% (inactive). Moreover, the viability decrease in test [3] is -5.05% (inactive). For the same compound, the tube area decrease in test [4] was -14.8% (inactive). Also, the GLP1 secretion stimulation in test [5] was -1.7% (inactive). For the same compound, the inhibition of viability in test [6] is -6.5% (inactive). In addition, the viability decrease (inhibition) in test [7] was 16.3% (inactive); in test [8], -10.3% (inactive). In test [17], the remaining activity was 98% (inactive). For the same compound, the fold change in [14] (setting [19]) was 0.873 (inactive); in test [14] (setting [20]) it was 1.55. Further, the results for the cell count in test [14] (setting [21]) and in test [14] (setting [22]) were 8230 and 9430, respectively. The z-score in [18] was 0.045 (inactive).
